Data on 96 molecules can be found in PubChem BioAssay AID1446 (The Scripps Research Institute Molecular Screening Center, 2008).

Among all 220,000 compounds or so, about 2,400 (1.1%) were called active.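 How the source made its calls: active means inhibition above the campaign mean plus 3 SD over all tested compounds (cut at about 24% in these data); inactive means the rest.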 The full list was thinned out, with actives kept by preference.

This test can be described thus: viability loss in Ba/F3 EpoR-JAK2V617F cells – cell-based, luminescence, JAK2V617F inhibitor project, primary screen (AID 1446).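 Further: cytokine-independent growth of Ba/F3 cells driven by EpoR plus mutant JAK2; 0% = DMSO-treated cells and 100% = JAK inhibitor I control.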 The note with it: ATP luminescence, at 5.6 µM, active compounds read high.
`CC(C)(C)c1ccc(C(=O)NCCn2c(N)c(C#N)c3nc4ccccc4nc32)cc1`: the inhibition – broadly, the drop in the measured response relative to a control, in per cent – was 1.57% (inactive).

`COC(=O)CNC(=O)c1ccccc1F`: the inhibition is -2.64% (inactive).

Consider `COCCCNC(=O)/C=C/c1ccc(OCc2c(F)cccc2Cl)cc1`, for which the inhibition is -4.39% (inactive).

`CCc1nnc(NC(=O)CSc2nnnn2-c2cccc(C(C)=O)c2)s1`: the inhibition was -3.92% (inactive).

Turning to `Cc1ccc(OCC(=O)N/N=C\c2ccco2)c(C)c1`, the inhibition is -7.98% (inactive).

In the case of `CC1=C/C(=N\OS(=O)(=O)c2ccccc2)C=CC1=O`, the inhibition is 40.6% (active).

On to `CCc1ccc(CN(C)Cc2nc(Cc3ccccc3)no2)nc1`, for which the inhibition was 1.45% (inactive).

On to `CC(C)NC(=S)N1CCN(C(c2ccccc2)c2ccccc2)CC1`, for which the inhibition is 1.76% (inactive).

For the molecule `O=C1CC(c2c(F)cccc2Cl)C(n2cncn2)C(O)=C1C1NCCc2ccccc21` (stereo unspecified), the inhibition is -3.23% (inactive).

With `CCOC(=O)C1=C(c2ccc(OC)cc2)C(=O)c2ccccc2C1=O`, the inhibition is 46.9% (active).

In the case of `Cc1ccc(C2CC(=O)NC(SCC(=O)OCc3ccccc3)=C2C#N)o1` (stereo unspecified), the inhibition was 1.77% (inactive).

With `COc1ccc(-n2nnnc2-c2nc3ccccc3s2)cc1`, the inhibition is -2.25% (inactive).

As to `CN(NC(=O)c1ccccc1)c1nc2ccccc2nc1C(F)(F)F`, the inhibition was -2.71% (inactive).

`CSC(=S)N/N=C/c1c[nH]c2ccccc12`: the inhibition is -3.06% (inactive).

On to `O=C(Nc1ccc2c(c1)OCCO2)c1cnccn1`, for which the inhibition was 0.76% (inactive).

Turning to `COc1cc(OC)nc(S(C)(=O)=O)n1`, the inhibition was -3.65% (inactive).

Take `Cc1ccccc1-c1nc(C#N)c(NCc2ccco2)o1`: the inhibition is 0.66% (inactive).

Turning to `O=C(CCl)Nc1ccc(Sc2ccc(NC(=O)CCl)cc2)cc1`, the inhibition was 39.2% (active).

For the molecule `COc1cc2c(cc1OC)CN(C(=O)c1ccc(S(=O)(=O)N3CCCCCC3)cc1)CC2`, the inhibition was 4.67% (inactive).

As for `O=[N+]([O-])c1cc(C(F)(F)F)ccc1NN=C1CCCC1`, the inhibition was -0.95% (inactive).

Turning to `CCOC(=O)CSC1=C(C#N)C(c2sccc2C)CC(=O)N1` (stereo unspecified), the inhibition was 83.5% (active).

Take `O=C(O)/C=C/c1ccc2c(c1)OCCO2`: the inhibition is 0.26% (inactive).

As for `O=C(COC(=O)CNS(=O)(=O)c1ccccc1)NC12CC3CC(CC(C3)C1)C2`, the inhibition was 2.17% (inactive).

With `Cc1ccc(NC(=O)C(=O)NCc2ccco2)c(C)c1`, the inhibition was -1.41% (inactive).

Regarding `C=CCOC(=O)C1=C(C)NC(SCC(=O)OCC)=C(C#N)C1c1ccc(C)cc1` (stereo unspecified), the inhibition is -0.33% (inactive).

In the case of `CCCCCCNC(=O)CSc1nccn1Cc1ccccc1`, the inhibition was -2.6% (inactive).

In the case of `Cc1cc(C)n(-c2cc(Oc3ccccc3)ncn2)n1`, the inhibition was 0.29% (inactive).

Regarding `CCC1(C(=O)c2ccccc2)C(c2cccc([N+](=O)[O-])c2)C1(C(=O)OC)C(=O)OC` (stereo unspecified), the inhibition was -2.96% (inactive).

Turning to `CC1=NNC(=O)C1CCC(=O)N/N=C(\C)c1ccc(Cl)cc1` (stereo unspecified), the inhibition is -7.29% (inactive).

In the case of `CCCC1=Nc2cc(C(=O)NCc3ccco3)ccc2Sc2ccccc21`, the inhibition is 81.1% (active).

For `Cc1nc(N2CCC(C)CC2)c2c(C)c(C(=O)Nc3cc(F)ccc3C)sc2n1`, the inhibition is 2.17% (inactive).

In the case of `O=C(N/N=C/c1c[nH]c2ccccc12)c1cc2ccccc2o1`, the inhibition is 0.06% (inactive).

Turning to `CC[n+]1c(C)n(-c2ccccc2)c2ccc(NC(C)=O)cc21`, the inhibition is 70.6% (active).

Take `CC(=O)c1ccc(NC(=O)CSC(=S)N2CCCC2)cc1`: the inhibition is -0.78% (inactive).

Consider `O=C(Cn1nc(CNc2ccc(Cl)cc2)[n+]2c1CCCCC2)c1ccc(Cl)cc1`, for which the inhibition was 1.65% (inactive).

With `CCOc1ccc(C2c3[nH]c4ccccc4c3CCN2Cc2cccn2-c2ncccn2)cc1` (stereo unspecified), the inhibition was -1.83% (inactive).

For the molecule `CCCOc1ccccc1C1CC(=O)Nc2cc3c(cc21)OCO3` (stereo unspecified), the inhibition is 74.4% (active).

On to `Cc1cc(N2CCN(Cc3ccc4c(c3)OCO4)CC2)n2ncnc2n1`, for which the inhibition is 4.15% (inactive).

For `Cc1cc(NCc2cccnc2)no1`, the inhibition was -7.11% (inactive).

In the case of `COc1ccccc1NC1=NC(c2ccc(Cl)cc2)N=C(N)N1` (stereo unspecified), the inhibition is 84.9% (active).

Turning to `C/C(=N\NC(=O)COc1c(C)cccc1C)c1cccs1`, the inhibition was 1.35% (inactive).

Take `O=C(CNc1ccc(F)cc1F)NC(=O)NCc1ccco1`: the inhibition was 4.79% (inactive).

Regarding `Cc1c(CCC(=O)O)c(=O)oc2cc3occ(-c4ccccc4)c3cc12`, the inhibition was 2.82% (inactive).

Consider `Cc1ncc([N+](=O)[O-])n1CCOC(=O)c1ccc(Br)cc1`, for which the inhibition is -1.79% (inactive).

Take `Cc1oc2c(c1C(=O)N1CCOCC1)C(=O)c1ccccc1C2=O`: the inhibition was 3.99% (inactive).

Take `O=C(NNC(=O)c1csc(-c2cccnc2)n1)Nc1ccc(Cl)cc1`: the inhibition is -0.26% (inactive).

In the case of `COc1ccc(Nc2cc(C)nc(-n3nc(C)cc3C)n2)cc1`, the inhibition was 76.7% (active).

`Cc1cc(Oc2ccccc2)nc(N2CCOCC2)n1`: the inhibition was 1.31% (inactive).

Turning to `CCN1/C(=C/c2ccc3ccc(C)cc3[n+]2CC)Sc2ccccc21`, the inhibition is 100% (active).

For the molecule `C=CCSc1nnc(NC(=O)c2ccc(NC(C)=O)cc2)s1`, the inhibition is -0.62% (inactive).

As to `COc1ccc(C2CC(=O)Nc3cc(C)c(C)cc32)c(OC)c1OC` (stereo unspecified), the inhibition was 0.14% (inactive).

With `COc1ccc2nc(/N=C(\N)NC(=O)Nc3ccccc3)nc(C)c2c1`, the inhibition is 30.8% (active).

Regarding `CSCC(NS(=O)(=O)c1ccc(C)cc1)C(=O)O` (stereo unspecified), the inhibition is -0.95% (inactive).

With `CC(=O)c1sc(NC(=O)c2cccc3ccccc23)nc1C`, the inhibition was -0.63% (inactive).

As to `CCOC(=O)c1ccc(NC(=O)CSc2ncccn2)cc1`, the inhibition was -1.61% (inactive).

Turning to `COc1ccc(Cl)cc1C(=O)NCC#N`, the inhibition is -0.27% (inactive).

Turning to `CCCc1nc2ccccc2c(=O)n1/N=C/c1ccc(O)c(O)c1`, the inhibition was 26.5% (active).

Regarding `O=C(Nc1ccccc1Cl)/C(Cl)=C(\Cl)S(=O)c1ccccc1` (stereo unspecified), the inhibition was 102% (active).

For `CCc1cc(C(=O)c2ccc(OC)cc2)c(NC(=O)CN2CCN(C)CC2)s1`, the inhibition is -1.89% (inactive).

As to `Cn1ccc(=Nc2ccc(NC(=O)c3ccc(N=c4ccn(C)c5ccc([N+](=O)[O-])cc45)cc3)cc2)cc1`, the inhibition is 34.4% (active).

With `COc1cc(/C=C2/C(=O)ON=C2C)ccc1OCc1ccccc1F`, the inhibition is -2.39% (inactive).

Take `CCN(CC)C(=O)CN(c1cccc([N+](=O)[O-])c1)S(=O)(=O)c1ccccc1`: the inhibition was 0.82% (inactive).

`Cc1nc2ccc(C(=O)O)cc2[nH]1`: the inhibition is -7.6% (inactive).

For `CCOC(=O)C(Sc1ncc(C#N)c(N)n1)C(C)C` (stereo unspecified), the inhibition is -2.24% (inactive).

For the molecule `COc1ccc(C2C(C(C)=O)=C(O)C(=O)N2CCc2c[nH]c3ccccc23)cc1` (stereo unspecified), the inhibition was -3.16% (inactive).

`COc1ccccc1N1CCN(CCCCOc2ccc(F)cc2)CC1`: the inhibition was -1.67% (inactive).

In the case of `CCCCCCn1c(CN2CCCCC2)nc2c1c(=O)n(C)c(=O)n2C`, the inhibition is -2.26% (inactive).

For the molecule `CN(Cc1ccccc1)Cc1ccccc1F`, the inhibition is 3.28% (inactive).

Turning to `COc1cc2c(cc1OC)CN(C(=O)c1cc(=O)c3ccccc3o1)CC2`, the inhibition was 15.9% (inactive).

For `Cn1cc(/C=C/c2nc3ccccc3c(=O)n2-c2cccc([N+](=O)[O-])c2)c2ccccc21`, the inhibition is 0.27% (inactive).

For the molecule `Cn1c(SCC(=O)Nc2ccc(Cl)cc2)nc(O)cc1=O`, the inhibition was -1.33% (inactive).

As for `COc1ccc2c(c1OC)C(=O)OC2c1c(O)nc(SC)n(-c2ccccc2)c1=O` (stereo unspecified), the inhibition is -4.02% (inactive).

For `C=CC[n+]1c(-c2ccc(C)cc2)csc1NNC(=O)Nc1ccccc1`, the inhibition was 37.6% (active).

As for `CC(=O)c1cnc(-c2ccccc2)s1`, the inhibition was -0.87% (inactive).

Turning to `COc1cc(OC)c(OC)cc1/C=N/Nc1ncnc2c1[nH]c1ccc(C)cc12`, the inhibition is -4.25% (inactive).

`CN(NC(=O)c1ccccc1F)c1nc(C(F)(F)F)nc2ccccc12`: the inhibition was 73.2% (active).

As for `CCC(=O)Nc1nc2ccccc2n1Cc1ccccc1C`, the inhibition was -0.24% (inactive).

As for `O=C(c1ccc(OC2CCN(Cc3ccccn3)CC2)cc1)N1CCCCCC1`, the inhibition was -0.65% (inactive).

For `Cc1cccc(NC(=S)NC(=O)c2ccc(Br)o2)c1`, the inhibition was 1.21% (inactive).

Take `Cc1noc(C)c1COc1cccc(C(=O)Nc2cccnc2)c1`: the inhibition was -0.6% (inactive).

As for `COc1ccc(Nc2cc(=O)oc3ccccc23)cc1`, the inhibition was 55.1% (active).

`CCCC(=O)Nc1nc2ccc(NC(=O)c3cccnc3)cc2s1`: the inhibition was 2.04% (inactive).

For `COc1ccc(Nc2cc(Cl)ccc2C(=O)O)cn1`, the inhibition is -1.48% (inactive).

Regarding `O=c1[nH]c(CSc2ccccc2)nc2c1oc1ccccc12`, the inhibition was -0.61% (inactive).

With `O=C(CCN1CCCCC1)N=Nc1c(O)[nH]c2ccccc12`, the inhibition was 1.24% (inactive).

As for `Cc1ccc2nc(C)c3c(c2c1)N(c1ccccc1)CC3`, the inhibition is 19.9% (inactive).

`Cc1ccc(/C=N/NC(=O)COc2ccccc2-c2ccccc2)cc1`: the inhibition is 86.5% (active).

In the case of `S=c1[nH]c2ccccc2c2ccccc12`, the inhibition is -1.73% (inactive).

`CCCN(CCC)S(=O)(=O)c1ccc(C(=O)NNC(=O)c2cc(OC)c(OC)c(OC)c2)cc1`: the inhibition is -3.01% (inactive).

`Cc1ccc(S(=O)(=O)N(C)C2(C)CCS(=O)(=O)C2)cc1` (stereo unspecified): the inhibition is -0.37% (inactive).

As for `CCN1CCN(CCNC(=O)c2ccc(/C=C3/Sc4ccccc4N(Cc4cccc(C)c4)C3=O)cc2)CC1`, the inhibition is 4.4% (inactive).

For `CN(C)CCCNC(=O)/C=C/c1ccc(OCc2c(F)cccc2Cl)cc1`, the inhibition was 0.9% (inactive).

In the case of `COc1ccc(CCNC(=O)C(=O)NCC2CCNCC2)cc1OC`, the inhibition is -3.6% (inactive).

Consider `COc1ccc(Cc2cc(-c3ccc(F)cc3)n[nH]c2=O)cc1`, for which the inhibition is 1.71% (inactive).

On to `CCC(=O)Nc1ccc2c(c1)nc(CCN1CCN(C)CC1)n2C`, for which the inhibition is 0.28% (inactive).

For the molecule `Cc1cc2oc(C(=O)Nc3c(C)n(C)n(-c4ccccc4)c3=O)c(C)c2cc1Cl`, the inhibition was -1.25% (inactive).
